A selection: hits, their analogues and other compounds. The true share with any hit is near 0.98%.
Keap1 Nrf2 FP = Keap1-Nrf2 (human) interaction inhibition. Q14145. Keap1 Kelch-Nrf2 peptide fluorescence polarization, 1536-well. inhibition, % at 9.4 µM. AID 504523. hit rate 0.15% among 340,000; in the data active = inhibition above about 12%;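 also: human Keap1 Kelch domain with fluorescein labeled Nrf2 9mer peptide probe; higher means more block of Keap1 binding to Nrf2 peptide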
RTF Ca sens act = increases calcium sensitivity of human cardiac regulated thin filaments | P19429+P45379 | IANBD-labeled TnC RTF fluorescence at EC20 calcium; 0% EC20 calcium, 100% full calcium | activation, % at 7.2 µM | hit rate 0.24% among 340,000 | AID 493008;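 active = activation above the mean over all tested compounds plus 3 SD, cut at about 30% in these data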;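 also: rise in fluorescence read as greater calcium sensitivity of cardiac thin filaments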
LANA DNA inh = KSHV C-LANA DNA binding inhibition | MBP-C-LANA/FAM-LBS DNA binding, fluorescence polarization | inhibition, % at 9 µM | hit rate 0.078% among 340,000 | AID 504423;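 active = highest replicate inhibition at or above 60% at 9 µM, even if other replicates fall short; inactive = all replicates below 60% inhibition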
EBV gp42 inh = EBV gp42 inhibition; inhibition, % (tested at 21.74 µM); Q1HVG2; hit rate 0.42% among 220,000; Fluorescence polarization binding assay, mP read-out; AID 1085; in the data active = inhibition above about 50%
Target sequence (Q1HVG2 whole entry, looked up): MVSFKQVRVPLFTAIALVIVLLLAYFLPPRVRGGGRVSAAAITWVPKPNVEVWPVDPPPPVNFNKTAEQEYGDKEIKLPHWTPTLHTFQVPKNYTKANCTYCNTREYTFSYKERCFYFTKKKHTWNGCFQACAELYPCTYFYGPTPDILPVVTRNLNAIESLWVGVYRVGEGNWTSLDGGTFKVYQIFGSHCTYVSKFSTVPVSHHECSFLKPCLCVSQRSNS
eLon inh = inhibitors of E. coli Lon protease; P0A9M0; purified E. coli Lon protease, fluorescence polarization; inhibition, % at 7.94 µM; hit rate 0.42% among 360,000; AID 602123; in the data active = inhibition above about 13%, passing the limit was not always enough
Cardiac RTF inh = cardiac RTF calcium desensitization; hit rate 0.12% among 340,000; IANBD-labeled cardiac RTF, Ca2+ fluorescence; inhibition, % at 7.15 µM; AID 493244; P19429+P45379;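 active = inhibition above the mean inhibition of all tested compounds plus 3 SD, cut at about 17% in these data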;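 also: assay run at fixed EC70 calcium of 1.6 mM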
Of the large screens only hits and unclear results are named; the others gave an inactive call.

O=C(c1ccc2c(c1)CCN2S(=O)(=O)c1ccccc1)N1CCN(c2ccccc2)CC1	none (no result: EBV gp42 inh)
N=c1c2c(-c3ccccc3)c(-c3ccccc3)n(Cc3ccco3)c2ncn1CCCn1ccnc1	none
Cc1ccc(/C=N/N=C/c2ccc(C)cc2)cc1	none
CC(C)N1C(=O)C(=O)N(CC(=O)N2CCc3ccccc32)C1=O	none (no result: EBV gp42 inh)
O=C(O)CN1C(=O)/C(=C\c2cc(Br)ccc2OCc2ccc([N+](=O)[O-])cc2)SC1=S	LANA DNA inh 78 (no result: EBV gp42 inh)
CC1CCCN(C(=O)CN(c2ccccc2)S(=O)(=O)c2ccc(F)cc2)C1 (configuration not stated)	none (no result: EBV gp42 inh)
CCCN1C(=O)/C(=C/c2c(N3CCNC(=O)C3CC(=O)OCC)nc3c(C)cccn3c2=O)SC1=S (configuration not stated)	RTF Ca sens act 130
CCN(CC)C1=CC2=CC(=C(C#N)C#N)CCC2CC1 (configuration not stated)	RTF Ca sens act active
N#C/C(=C\c1ccccn1)c1nc2ccccc2s1	RTF Ca sens act 60
CC(=O)Nc1cccc(NC(=O)c2cccc(-c3ccc(O)cc3)c2)c1	none (no result: EBV gp42 inh)
COc1nc(N/N=C/c2ccc(-c3cccc([N+](=O)[O-])c3)o2)nc(N2CCOCC2)n1	EBV gp42 inh 92 (no result: Keap1 Nrf2 FP, RTF Ca sens act, LANA DNA inh, eLon inh, Cardiac RTF inh)
CCOC(=O)CC1C(=O)NCCN1c1nc2ccc(C)cn2c(=O)c1/C=C1\SC(=S)N(CC(C)C)C1=O (configuration not stated)	RTF Ca sens act 182
O=C(O)c1cccc2cccc(-c3c4ccc(=O)c(O)c-4oc4c(O)c(O)ccc34)c12	LANA DNA inh 87, Cardiac RTF inh 79 (no result: EBV gp42 inh)
CCN1CCc2c(sc(NC(=O)Nc3ccc(Cl)c(Cl)c3)c2C(N)=O)C1	RTF Ca sens act 152
CCCCN(C)C1=CC2=CC(=C(C#N)C#N)CCC2CC1 (configuration not stated)	RTF Ca sens act active
CC1=C(C#N)C(=O)OC(C)(C)C1	Keap1 Nrf2 FP 19
CN(C)c1ccc2c3c(cccc13)C(=O)N(c1ccccc1)C2=O	EBV gp42 inh 102 (no result: Keap1 Nrf2 FP, RTF Ca sens act, LANA DNA inh, eLon inh, Cardiac RTF inh)
CCN(CC)S(=O)(=O)c1ccc(C(=O)N2CCN(CCN3C(=O)c4cccc5cccc(c45)C3=O)CC2)cc1	none (no result: Keap1 Nrf2 FP, RTF Ca sens act, LANA DNA inh, eLon inh, Cardiac RTF inh)
O=C([C@H]1O[C@@H](n2ccc(=O)[nH]c2=O)[C@H](O)[C@@H]1O)N(CCC1=CCCCC1)CC1CC1	none (no result: Keap1 Nrf2 FP, RTF Ca sens act, LANA DNA inh, EBV gp42 inh, Cardiac RTF inh)
COc1cccc(-n2cc(C(=O)NCCCOC(C)C)c3ccccc3c2=O)c1	LANA DNA inh 120 (no result: EBV gp42 inh)
CCc1nc2ccc(C(=O)Nc3ccc(C(=O)N(C)C)cc3)cn2c1N(C)CCCc1ccccc1	none (no result: Keap1 Nrf2 FP, RTF Ca sens act, LANA DNA inh, EBV gp42 inh, Cardiac RTF inh)
Cc1ccc2cccc(NC(=S)NC(=O)c3ccccc3)c2n1	none
N#C/C(=C/c1ccc(-c2ccc(S(N)(=O)=O)cc2)o1)c1nc2ccccc2s1	RTF Ca sens act 347, EBV gp42 inh 64
Cc1ccc2cc3c(N)c4c(C)ccc(C)c4nc3nc2c1	EBV gp42 inh 148
COc1ccc(NC(=O)N(CCc2ccccc2)Cc2cc3c(C)cc(C)cc3[nH]c2=O)cc1	EBV gp42 inh 59
COC(=O)c1sccc1S(=O)(=O)N1CCCC(N(C)CCc2ccccn2)C1 (configuration not stated)	none (no result: EBV gp42 inh)
N#C/C(=C/c1ccc(-c2ccccc2)o1)c1nc(-c2cccs2)cs1	RTF Ca sens act 93, EBV gp42 inh 99
Clc1cccc(N2CCN(Cc3ccc(Br)o3)CC2)c1	none (no result: EBV gp42 inh)
O=C(O)c1ccccc1C(=O)N1CCN(c2ccccc2)CC1	none
Cc1c(O)c2c3c(cccc3c1O)C(=O)N(c1ccccc1)C2=O	RTF Ca sens act 52, EBV gp42 inh 83
O=C(CSc1nc(-c2ccc(F)cc2)nc2c1Cc1ccccc1O2)Nc1ccc(C(=O)O)cc1	EBV gp42 inh 74
O=C1c2ccccc2-c2onc3c(Oc4ccccc4)cc(O)c1c23	none (no result: Keap1 Nrf2 FP, RTF Ca sens act, LANA DNA inh, eLon inh, Cardiac RTF inh)
CCc1ccc(OCC(=O)NNC(=S)NC(=O)C2CCCCC2)c(Br)c1	none (no result: EBV gp42 inh)
CN(C)c1ccnc2sc(C(=O)c3ccc(Br)cc3)c(N)c12	EBV gp42 inh 73
COc1cc(NC(=O)c2ccccn2)cc(OC)c1OC	none
N=C1S/C(=C\c2ccc(-c3cccc(Cl)c3)o2)C(=O)N1c1nccs1	EBV gp42 inh 76
Cc1ccc2nc(SCC(=O)Nc3ccccc3N3CCOCC3)c(C#N)cc2c1	EBV gp42 inh 50
CC1(OC(=O)C2CCCC2)C(=O)C=C2C=C(c3ccsc3)OC=C2C1=O (configuration not stated)	LANA DNA inh 78
CCCCNC(=O)C1(C)CCCCN1Cc1ccccc1-c1ccccc1 (configuration not stated)	none (no result: Keap1 Nrf2 FP, RTF Ca sens act, LANA DNA inh, EBV gp42 inh, Cardiac RTF inh)
Cc1ccc(N2C(=O)[C@@H]3[C@H](C2=O)C2c4ccccc4C=CN2[C@@H]3C(=O)c2ccco2)cc1 (some centres not stated)	EBV gp42 inh 54
CC(=NNC(=O)c1ccncc1)c1ccc2ccccc2c1O	RTF Ca sens act 48 (no result: EBV gp42 inh)
O=C(NN=Cc1c(O)ccc2ccccc12)c1ccncc1	RTF Ca sens act 31 (no result: EBV gp42 inh)
O=C(CCc1ccc(S(=O)(=O)N2CCOCC2)cc1)OCC(=O)c1ccccc1	RTF Ca sens act 37 (no result: EBV gp42 inh)
CC1CN(S(=O)(=O)c2cccc(C(=O)OCc3cc(=O)oc4cc(O)ccc34)c2)CC(C)O1 (configuration not stated)	none (no result: EBV gp42 inh)
O=C(COC(=O)c1ccccc1C(=O)N1CCN(c2ccccc2)CC1)Nc1ccccc1	none
O=C(Nc1c2c(nn1-c1ccc([N+](=O)[O-])cc1)CS(=O)(=O)C2)c1ccccc1F	none (no result: EBV gp42 inh)
Cn1c(CNc2ccc(Cl)cc2)nc2ccccc21	none
CN(C)c1cccc(C(=O)OCc2cc(=O)oc3cc(O)ccc23)c1	EBV gp42 inh 52
O=C(CCCN1C(=O)/C(=C\c2cccs2)SC1=S)Nc1ccc(O)cc1C(=O)O	none (no result: EBV gp42 inh)
CC(C)Nc1ncnc2c1ncn2[C@H]1CN(Cc2ccc(Cl)cc2)C[C@@H](CO)O1	none (no result: Keap1 Nrf2 FP, RTF Ca sens act, LANA DNA inh, EBV gp42 inh, Cardiac RTF inh)
CCc1ccc2nc(SCC(=O)Nc3ccccc3N3CCOCC3)c(C#N)cc2c1	none
O=C(NN1S(=O)(=O)c2ccccc2S1(=O)=O)c1ccc(Br)cc1	none
O=C(CC12CC3CC(CC(Br)(C3)C1)C2)NC1CCCC1	none (no result: EBV gp42 inh)
CSc1ccc(C2=C/C(=C3/SC(=S)NC3=O)c3ccccc3O2)cc1	none (no result: EBV gp42 inh)
CC(C)/C=C1\CC/C(=C\c2ccc(N(C)C)cc2)C1=O	RTF Ca sens act 64
CC(=O)Nc1ccc(S(=O)(=O)N(C)CC(=O)OCC(=O)Nc2cc(C)on2)cc1	none (no result: EBV gp42 inh)
CC1(C)CN(c2ccc(Br)cc2)C(=O)[C@H]1CC(=O)Nc1ccccc1	none (no result: Keap1 Nrf2 FP, RTF Ca sens act, LANA DNA inh, EBV gp42 inh, Cardiac RTF inh)
NC(=O)c1c(NC(=O)c2ccccc2)sc2c1CCN(Cc1ccccc1)C2	RTF Ca sens act 49 (no result: EBV gp42 inh)

Screens from PubChem.
